Data reported in PubChem BioAssay (NCI).
Compounds without any hit were thinned out: in the full panel of roughly 79,000, 15% have a hit. Calls of active or inactive are those of the source. No stated cut-off is given here; in the data, active means growth inhibition above about 70%; inactive means the rest.

Columns and labels:
[1] = NCI Yeast Anticancer Drug Screen. Data for the rad50 strain (AID 155);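 further: 0% = growth of vehicle-only cultures of the same strain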; conditions: S. cerevisiae rad50 strain growth inhibition; at 50.0 µM; stronger effect = higher value
In short: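 Genetically altered yeast (DNA repair pathway); compound treatment; growth inhibition vs vehicle ctrl.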

[2] = NCI Yeast Anticancer Drug Screen. Data for the mec2-1 strain (AID 157); conditions: S. cerevisiae mec2-1 strain, at 50.0 µM, stronger effect = higher value
In short: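 Yeast mec2-1 mutant treated with compound. Readout: growth inhibition vs vehicle controls.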

[3] = NCI Yeast Anticancer Drug Screen. Data for the sgs1 mgt1 strain (AID 161);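 further: 0% = growth of cultures given vehicle only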; conditions: S. cerevisiae sgs1 mgt1 strain, at 50.0 µM, stronger effect = higher value
In short: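 Test agents were incubated with a DNA-repair-mutant yeast strain. Growth was then read and compared against vehicle-treated controls.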

[4] = NCI Yeast Anticancer Drug Screen. Data for the cln2 rad14 strain (AID 165);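 further: 0% = growth equal to vehicle treated cultures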; conditions: S. cerevisiae cln2 rad14 strain, at 50.0 µM, stronger effect = higher value
In short: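 cln2 rad14 yeast strain; compound exposure; growth inhibition read vs vehicle controls.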

[5] = NCI Yeast Anticancer Drug Screen. Data for the bub3 strain (AID 167); conditions: S. cerevisiae bub3 mutant strain, at 50.0 µM, stronger effect = higher value
In short: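 Yeast carrying a defined mutation is treated with each compound, and growth is compared with that of vehicle-exposed cells to give inhibition.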

[6] = NCI Yeast Anticancer Drug Screen. Data for the mlh1 rad18 strain (AID 175); conditions: S. cerevisiae mlh1 rad18 strain growth inhibition; at 50.0 µM; stronger effect = higher value
In short: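 Yeast w/ defined DNA-repair lesions; compound exposure; growth vs vehicle controls → % inhibition.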

Measured: growth inhibition

Cc1cc(Cl)ccc1N=Cc1ccc(C=Nc2ccc(Cl)cc2C)cc1
inactive: [1] 14.2% | [2] 3.6% | [3] -5.05% | [4] -1.55% | [5] 10.8% | [6] -0.5%

CCOC(=O)C(C(C)=O)C(NO)C(Cl)(Cl)Cl (stereo not given)
inactive: [1] 5.4% | [2] 13.6% | [3] 3.4% | [4] 17.1% | [5] 2.2% | [6] -3.05%

Fc1ccccc1CSc1n[nH]c(=S)c2nc[nH]c12
inactive: [1] 4.05% | [2] 8.3% | [3] 17.8% | [4] -12.3% | [5] 0.3% | [6] 12%

Clc1ccc2sc(-c3ccccc3)nc2c1
inactive: [1] -22.8% | [2] -18.4% | [3] -4.45% | [4] -23.1% | [5] 7.45% | [6] -3.6%

O=C(NCCO)c1ccc(Cl)cc1
inactive: [1] -23.6% | [2] -26.3% | [3] -30.6% | [4] 19.1% | [5] -32.4% | [6] -44.5%

CCC1(O)CC2C3C(C(=O)OC)=C4Nc5ccccc5C45CCN(C31)C25 (stereo not given)
inactive: [1] 6.2% | [2] -6.3% | [3] 3.35% | [4] 11.8% | [5] 1.9% | [6] -2.1%

CCOC(=O)c1ccc(NCc2ccc3oc(=O)c(-c4ccccc4)nc3c2)cc1
inactive: [1] -14.7% | [2] -16.6% | [3] -12.8% | [4] 22.2% | [5] -17.7% | [6] -17.4%

CN(C)CCN1CCCN(C)CC1
inactive: [1] -14.9% | [2] -13.8% | [3] -4.25% | [4] -17.2% | [5] -25.3% | [6] 5.4%

CC1=CC=NN2C(=O)[C@H](C)C2C1 (stereo not given in full)
inactive: [1] 5.8% | [2] 0.75% | [3] 0.3% | [4] 10.3% | [5] -9.05% | [6] 9.6%

Cc1cc2nc3c(=O)[nH]c(=O)nc-3n(CC(O)C(O)C(O)C(O)CO)c2cc1C (stereo not given)
inactive: [1] 33.5% | [2] 3.2% | [3] -14.4% | [4] 7.05% | [5] -7.7% | [6] 23.2%

COc1cc(-c2ccccc2)c(OC)cc1CCl
inactive: [1] 4.05% | [2] 2.95% | [3] 17.8% | [4] 6% | [5] 13.7% | [6] 20%

Fc1ccc2nncc(/C=C/c3ccccc3F)c2c1
inactive: [1] 11.3% | [2] 7.6% | [3] 8.4% | [4] -4.85% | [5] 11% | [6] -3.5%

Nc1nc(N)c2[nH]cnc2n1 (tested in a mixture with another compound)
inactive: [1] -25.5% | [2] -17.1% | [3] -31.6% | [4] 11.3% | [5] -41.6% | [6] -12%

CN1c2ccccc2S(=O)(=O)n2c(COc3ccc(Cl)cc3)nnc21
inactive: [1] -3.4% | [2] 4.15% | [3] 2.5% | [4] 12% | [5] 3.05% | [6] 2.6%

COc1ccc(N2C(=O)/C(=C/c3ccc(N(CCC#N)CCC#N)cc3C)N=C2c2cc([N+](=O)[O-])ccc2Cl)cc1
inactive: [1] -13.2% | [2] 0.95% | [3] 1.5% | [4] -5.55% | [5] -13.9% | [6] 1.85%

Nc1nc2c(nc(Br)n2C2OC(CO)C(O)C2O)c(=O)[nH]1 (stereo not given)
inactive: [1] -2.05% | [2] -1.6% | [3] 0.95% | [4] -8.4% | [5] 1.8% | [6] -9.65%

CC(NC(=O)CCl)c1ccccc1 (stereo not given)
inactive: [1] 23.7% | [2] -12.2% | [3] -12.9% | [4] 14.4% | [5] 4.25% | [6] 36.4%

O=C1NC(N2CCCCC2)=N/C1=C\c1ccccc1
inactive: [1] 25.7% | [2] -8.45% | [3] -6.1% | [4] 23.7% | [5] -10.5% | [6] -16.4%

O=C(CSc1nnc(Cc2ccccc2)o1)Nc1ccccc1
inactive: [1] -28.1% | [2] 0.05% | [3] -38.6% | [4] -13.3% | [5] -35.5% | [6] -27.1%

NC(=O)Cc1csc(Br)n1
inactive: [1] 12.9% | [2] 0.8% | [3] -6.2% | [4] -32.2% | [5] 15.4% | [6] 7.9%

CC(=O)N1Cc2c(N)ncnc2C1C (stereo not given)
inactive: [1] -10.9% | [2] -9.45% | [3] -18.8% | [4] -7.25% | [5] -0.25% | [6] -12.2%

[B-][N+]1(C)CC[N+]([B-])(C)CC1 (stereo not given)
inactive: [1] -0.6% | [2] 5.8% | [3] -7% | [4] 16.1% | [5] -5.65% | [6] -11.6%

Cc1c(C)c(C)c(CC2(C)CSC2)c(CC2(C)CSC2)c1C
inactive: [1] -1.65% | [2] -20.2% | [3] -12.6% | [4] 14.6% | [5] -41.8% | [6] 10.9%

C/C=C/C(=O)OC1CCCC1
inactive: [1] 30.9% | [2] 11.7% | [3] 23.6% | [4] 18.9% | [5] 10% | [6] 23.9%

OCC(O)Cn1cnc2c(NO)ncnc21 (stereo not given)
inactive: [1] -18.2% | [2] -20.8% | [3] -8% | [4] -15.2% | [5] 4.85% | [6] 11.1%

Cc1cccc(-c2nnc(N)o2)c1[N+](=O)[O-]
inactive: [1] -36% | [2] -9.6% | [3] -10.6% | [4] 1.75% | [5] -11.4% | [6] -16.4%

O=C(Nc1ccccc1)N1CC2(CN1)CNN(C(=O)Nc1ccccc1)C2
inactive: [1] -3.35% | [2] -3.25% | [3] 15.7% | [4] -8% | [5] -3.35% | [6] -9.75%

Fc1ccc2cc3cccc[n+]3cc2c1
inactive: [1] 27.1% | [2] 7.05% | [3] 32.4% | [4] 14.4% | [5] 10.1% | [6] 2.35%

CCOC(=O)N1c2ccccc2S(=O)(=O)c2ccccc21
inactive: [1] 40.5% | [2] -10.3% | [3] -26.4% | [4] -16.1% | [5] -22.9% | [6] -52.2%

N#CC(C#N)c1ccc(C(C#N)C#N)cc1
inactive: [1] -9.15% | [2] -6.75% | [3] 0.25% | [4] -16% | [5] -12.3% | [6] -1.55%

CC1CN(CCCOC(=O)Nc2cccc3ccccc23)CCN1Cc1ccccc1 (stereo not given)
active: [1] 81.2% | [2] 94% | [3] 95.8% | [4] 97.7% | [5] 82% | [6] 95.8%

N#Cc1c(Br)n(C2OC(CO)C(O)C2O)c2ncncc12 (stereo not given)
inactive: [1] 1.5% | [2] 7.5% | [3] 1.55% | [4] -0.05% | [5] 4.7% | [6] 2.7%

O=C(c1ccc(F)cc1)C1CCC1
inactive: [1] 16.3% | [2] -22.7% | [3] 16.6% | [4] 18.1% | [5] 18.6% | [6] 22.1%

CC1(C)C2CCC1(C)C(OC(=O)C1OC(O)C(O)C(O)C1O)C2 (stereo not given)
inactive: [1] -1.3% | [2] 24.9% | [3] 12.8% | [4] -2.75% | [5] 27.6% | [6] 28.9%

CCCCCCCCCCCCCCCCOc1ccc(C2=NCC(C)S2)c(C)c1 (stereo not given)
inactive: [1] 3.6% | [2] 2.6% | [3] 12.1% | [4] 45.7% | [5] -1.6% | [6] 38.1%

CCCCCC(C)(O)CCC (stereo not given)
inactive: [1] -5.9% | [2] -6.65% | [3] 3.65% | [4] -3.45% | [5] 6.9% | [6] -3.55%

CC(=O)OC12CC3CCC4C(CCC5(C)C(C(C)CCCC(C)C)CCC45)C3(C)CC1O2 (stereo not given)
inactive: [2] 48.4% | [3] 69.8% | [4] -1.2% | [5] 14.3% | [6] 42.2%
active: [1] 71%

ClC1CC2CCC1C2 (stereo not given)
inactive: [1] 26.9% | [2] -20.8% | [3] 8.45% | [4] 7.75% | [5] -8.3% | [6] 9.1%

CCCCCCCS(=O)(=O)CCCCC(=O)O
inactive: [1] -17.4% | [2] -5.85% | [3] -7% | [4] -3.35% | [5] 6.7% | [6] -9.5%

O=C1c2ccccc2C(=O)N1/N=C\c1ccc(O)cc1
inactive: [1] 6.8% | [2] -3.6% | [3] 7.6% | [4] 12.9% | [5] 0.95% | [6] 33.5%
